# From PubChem BioAssay
# Hits are enriched below; roughly 12% of the tested compounds scored in any of these assays.
# MARV entry inh = Marburg virus entry inhibition; AID 540276; Potency, µM (doses to about 37.8 µM), without a hit: at the highest dose activity change, negative = inhibition, most hits filed as inhibitors; 300,000 compounds, 1.8% hits; Marburg virus pseudotyped entry inhibition, cell reporter; calls by dose curve; tested in HEK293 cells; further: potency means the concentration at half of the fitted maximal effect; on the % scale 0 is the no-effect control and ±100 the full control effect
# CHX counter = counter-screen for Shiga toxin inhibitors: cycloheximide protein synthesis inhibition; cell reporter, cycloheximide protein synthesis inhibition counterscreen; max response, %; 300,000 compounds, 12% hits; AID 2314; in the data active means max response mostly above about 13%, no sharp cut-off; inactive means mostly below about 14%; further: read at 38.3 µM for the half of the compounds with a filed dose; 0% is about no effect
# Shiga toxin inh = blocks Shiga toxin action in Vero cells; Vero cells, Shiga toxin protein synthesis inhibition reporter; 290,000 compounds, 9.2% hits; AID 2315; inhibition, % at 38.7 µM; in the data active means inhibition mostly above about 28%, no sharp cut-off; inactive means mostly below about 43%; further: 0% is about no effect
# LASV entry inh = Lassa virus entry inhibition | Lassa virus pseudotype entry inhibition, cell reporter | Potency, µM (titrated, usually from 37.9 µM), without a hit: top-dose activity change, negative = inhibition, most hits filed as inhibitors | 300,000 compounds, 1.2% hits; calls by dose curve; tested in HEK293 cells; further: potency means the concentration at half of the fitted maximal effect; on the % scale 0 is the no-effect control and ±100 the full control effect; nearly all actives have a fitted effect of over 50% in size
# Starred values were filed as active, the others as inactive; u = inconclusive; x = not tested or not shown; + = active, no number; [ ] = another dose, or the depositor's remark.
SMILES,MARV entry inh,CHX counter,Shiga toxin inh,LASV entry inh
Cc1ccc(SCCC(=O)NC(C)(C)C)cc1,4.3%,44.3*,73.2*,12.7%
COc1ccc(/C=N/NC(=O)c2ccncc2)c(OC)c1,x,4.7,19.6,x
CCOC(=O)C1CCN(C(=O)c2cc(COc3ccc(F)cc3F)on2)CC1,u,63.2*,126.5*,u
C[C@H](NC(=O)CCCOc1ccc(Cl)cc1Cl)c1nnc2ccccn12,x,-2.1,-9.6,x
COc1cccc(NC(=S)N/N=C2\CC3CCC2(C)C3(C)C)c1 (configuration not stated),u,41.0*,78.0*,9.1%[46.1 µM]
N#C/C(C(=O)Oc1ccccc1)=C1\C=CC=CN1,1.2%,44.0*,59.9*,-6.9%
Nc1c(C(=O)c2ccccc2)oc2ccccc12,4.9%,22.1*,27.7,0.0%
Cc1nnc(NC(=O)CSc2nnc(NC(=O)C(C)(C)C)s2)s1,-11.3%,-9.1,-5.5,14.0%
Cc1ccc(C(=O)Nc2ccc(NC(=O)c3cccs3)cc2)cc1[N+](=O)[O-],x,7.8,22.6,x
C1CCN=C(Nc2nc3c(s2)CCCC3)CC1,u,38.5*,120.3*,3.2%
CN(C(=O)c1ccco1)c1nc(-c2ccc(Cl)cc2)cs1,x,25.3*,22.5,x
Cc1ccc(NC(=O)Nc2ccc(F)cc2)nc1,22.5%[46.1 µM],47.5*,65.4*,u
Cc1ccc(NC(=S)NC2CCCC2)cc1C,-15.1%,48.8*,+,6.9%
C(=N/N1CCN(c2ccccc2)CC1)/c1ccncc1,-16.6%,17.0*,29.4*,u
Cc1nc2ccccc2c(=O)n1-c1ccc(F)cc1,17.6%,-1.1,-1.6,-9.1%
O=C(CC(SCCO)c1ccc2c(c1)OCO2)c1cccs1 (configuration not stated),u,28.8*,59.0,-28.7%
O=C(c1ccco1)N1CCc2ccccc21,8.1%,34.7*,66.3*,29.0%
CCS(=O)(=O)Nc1cccc(C2=NN(S(C)(=O)=O)C(c3ccccc3)C2)c1 (configuration not stated),-3.0%[46.1 µM],17.1,2.8,-4.3%
CCc1cc(C(=O)N2CCCC(CNC(=O)c3ccc(-c4ccccc4)cc3)C2)no1 (configuration not stated),u,13.8*,14.8,u
COc1ccc(CCNC(=O)c2cc(-c3ccccc3OC)on2)cc1OC,-10.8%,14.6,43.0,72.0%[14.3 µM]
O=[N+]([O-])c1ccc2nc(-c3ccc(OC(F)F)cc3)cn2c1,u,45.1*,72.5*,u
O=C(C=P(c1ccccc1)(c1ccccc1)c1ccccc1)c1ccccc1-c1ccccc1C(=O)C=P(c1ccccc1)(c1ccccc1)c1ccccc1,u,x,x,2.24µM*
COc1ccc(-c2csc(NC(=O)CSc3n[nH]c(N)n3)n2)cc1,0.3%,12.4,30.7,-2.3%
O=C(CN1CCN(Cc2ccccc2Cl)CC1)N/N=C/C=C/c1ccco1,-19.8%[46.1 µM],-1.6,-5.1,7.1%[46.1 µM]
CC(NC(=O)Cc1cccs1)c1ccc2c(c1)OCO2 (configuration not stated),12.8%,-1.5,11.7,4.8%
SMILES,MARV entry inh,CHX counter,Shiga toxin inh,LASV entry inh
COc1ccc(/C=N/NC(=O)c2ccn[nH]2)cc1COc1ccc(F)cc1,u,20.6*,33.0,28.2%
Fc1ccc(Nc2nc(-c3ccc(F)cc3)c3c(n2)-c2ccccc2OC3)cc1,-29.9%[46.1 µM],x,x,2.2%[46.1 µM]
CC(NC(=O)[C@@H](NC(=O)[C@@H]1Cc2ccccc2CN1)C(C)C)c1ccccc1 (some centres not stated),-19.2%[46.1 µM],-1.5,-5.5,-5.4%[46.1 µM]
O=C(Nc1ccc(N2CCCCC2)c(Cl)c1)c1ccc2c(c1)OCCO2,-24.6%[46.1 µM],45.2*,56.8,-24.1%
CSc1ccccc1-c1nnc(-c2ccc(Cl)cc2Cl)o1,24.8%,24.1,30.2,-14.9%
COc1cccc(NC(=O)CCN2C(=O)C3CC=CCC3C2=O)c1 (configuration not stated),x,49.2*,73.3*,x
CC(C)N1CCC2(CC1)N=C(c1ccc3c(c1)OCO3)CC(c1cc(Cl)ccc1O)N2 (configuration not stated),-27.9%,47.1*,42.9*,u
CCOc1ccc(/C=C/C(=O)c2ccccc2)cc1,x,31.0*,43.4,x
CN(C)S(=O)(=O)N1CCC(Oc2cccc(C(=O)N3CCCCCCC3)c2)CC1,-0.9%,6.5,16.5,11.2µM*
Cc1ccc(C(=O)Nc2cccnc2)cc1S(=O)(=O)N1CCCCCC1,-15.1%,25.8*,29.9,-3.3%
COc1ccccc1N1CCN(/N=C/c2cc(OC)c(OC(C)=O)c(OC)c2)CC1,x,-3.5,x,x
CC1CCN(CC(O)COc2ccc(F)cc2)CC1 (configuration not stated),x,-6.3,-3.1,x
Cc1ccc2nc(SCC(=O)c3c[nH]c4ccccc34)[nH]c2c1,-13.6%[46.1 µM],18.5,70.5*,u
N=c1oc2ccccc2cc1C(=O)Nc1cccc(F)c1,x,40.7*,73.2*,x
COc1ccc(NC(=O)C2CCN(c3cc(C)nc4c(-c5ccc(Cl)cc5)c(C)nn34)CC2)cc1,10.0%[46.1 µM],x,x,13.8%[46.1 µM]
Cc1cccc(N(C)c2nc3ccc(C(=O)c4ccccc4)cc3n3c(C)nnc23)c1,x,x,x,-6.0%[46.1 µM]
COc1cc(/C=N/N=C(/N)c2nonc2N)cc(Br)c1OCc1ccccc1C,u,11.5,-8.7,u
CC(=O)Nc1ccc(-c2nnc(SCC(=O)Nc3ccc4c(c3)oc3ccccc34)n2C)cc1,9.3%,16.0*,44.4,u
CC1CCCN(C(=O)CSc2nnc(-c3cccs3)o2)C1 (configuration not stated),0.0%[46.1 µM],39.0*,63.9*,-0.3%
Cc1ccc(CN/C=C/C(=O)c2ccc(Br)cc2)cc1,18.3%,36.6*,60.3*,-15.9%
CN(CC(=O)Nc1cccc(F)c1)C(=O)c1ccc(COc2ccccc2)o1,u,x,x,0.2%
CCCCNc1cc(C)nc(NCc2ccccc2)n1,11.2µM*,14.1,41.8,11.2µM*
CCN(CC)c1nc2c3c(nc4c(c3c1C#N)CC(=O)N4c1ccc(Cl)cc1)NC(C)=N2,u,-0.6,-14.5,-6.8%
O=C(NCc1ccccc1)c1onc(CSc2ccccc2)c1C(=O)NCC1CC1,x,-2.8,-2.3,x
CSCc1ccc(C(=O)Nc2ccc(C(N)=O)cc2)cc1,-21.0%,28.4*,50.4*,2.8%
SMILES,MARV entry inh,CHX counter,Shiga toxin inh,LASV entry inh
O=c1[nH]c(=O)n(C2OC(CO)C(O)C2O)cc1F (configuration not stated),u,x,x,2µM*
CC(C)CON=C1C[C@@H](O)[C@@H](O)[C@@H]2[C@H]3C(=O)N(Cc4ccc5c(c4)OCO5)C(=O)[C@@H]3CC[C@@H]12,-29.9%[14.2 µM],x,x,x
COc1ccc(NC(=O)COC(=O)Cc2c(F)cccc2Cl)cc1,16.5%,44.6*,33.5*,-0.8%
C/C(=N\NC(=O)c1ccccc1)c1cccc(Br)c1,u,48.4*,124.4*,u
COc1ccc(CNC(=O)c2ccc(C)cc2)cc1,x,23.8,39.2*,x
Cc1ccc(S(=O)(=O)c2c(C)cc(-c3ccccc3)[nH]c2=O)cc1,u,-2.8,19.3,-6.0%
O=C(Nc1cccc(S(=O)(=O)N2CCCCC2)c1)c1ccc2c(=O)n3c(nc2c1)CCCCC3,3.16µM*,6.3,-12.8,u
O=C(NCC(Cl)c1ccc2ccccc2c1)c1c(F)cccc1F (configuration not stated),x,33.3*,8.9,x
COc1ccc(/C(N)=N/OC(=O)CC2CCCCC2)cc1,-1.8%,47.0*,159.4*,-0.7%
c1ccc2oc(SCc3nc4ccccc4s3)nc2c1,u,42.6*,+,u
Cc1nc(C(=O)NC2CCCCC2)sc1C1(C)CC(c2cccc([N+](=O)[O-])c2)=NO1 (configuration not stated),x,-3.2,-2.8,x
COc1nccc(Nc2ccccc2)c1C#N,9.0%[46.1 µM],0.6,-11.9,u
